This is a sample that favours compounds with a hit; in the whole collection about 6.8% have one here.
Pf Dd2 inh – P. falciparum Dd2 growth inhibitors, primary screen, SYBR Green fluorescence, single dose replicates | 72 h; active compounds read low | activity change, % at 10 µM | 94,000 compounds, 2.3% hits | AID 1159554, 2015; in the data active means activity change below about -80%; inconclusive means no clear call, values can overlap the other calls
T cruzi growth-1 – T. cruzi intracellular proliferation inhibitors, primary screen, cell-based, beta-gal Tulahuen parasites, NIH3T3 host, luminescence | T. cruzi beta-gal in NIH3T3, GalScreen luminescence, 90 h | inhibition, % at 8.34 µM | 77,000 compounds, 5.9% hits | AID 624255, 2012;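 active means mean inhibition above about 93%, with at least 55% of replicates each passing it, limit read from the data, passing the limit was not always enough; inconclusive means only one of those two conditions holds; inactive means neither condition holds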
C diff growth – C. difficile growth inhibitors, primary screen, HTS. AID 1259249, 2017. 86,000 compounds, 0.25% hits. Clostridium difficile clinical isolate growth, OD600, 24 h; active compounds read low. growth activity, negative = inhibition, % at 16 µg/mL (by protocol);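 active means mean growth activity at or below -80% and every replicate also at or below -80%; inconclusive means mean at or below -80% but some replicate above -80%; inactive means mean growth activity above -80%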;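 further: 0% = DMSO wells and -100% = levofloxacin 16 µg/mL wells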
T cruzi growth-2 – T. cruzi intracellular proliferation inhibitors, confirmation, cell-based, NIH3T3 host, beta-gal parasite, luminescence, cherry-pick; shares compounds with T cruzi growth-1; T. cruzi beta-gal in NIH3T3, GalScreen luminescence, 90 h; inhibition, % at 8.35 µM; 5,600 compounds, 72% hits;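 active means mean replicate inhibition above about 95% and at least 55% of replicates individually reaching it, limit read from the data; inconclusive means only one of the two criteria is met; inactive means neither criterion is met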
T cruzi growth-3 – inhibitors of intracellular T. cruzi replication, confirmation, NIH3T3 host cells, beta-gal parasites, cherry-pick, set 2 | T. cruzi beta-gal in NIH3T3, GalScreen luminescence, 90 h | shares compounds with T cruzi growth-1 | inhibition, % at 2.09 µM | 5,600 compounds, 21% hits;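 active means mean inhibition above about 95%, with at least 55% of replicates also reaching it, limit read from the data; inconclusive means meets just one of the two conditions; inactive means meets neither condition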;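 further: plate controls were neutral control median for no effect and positive control median for full effect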
3T3 cytotox – cytotoxicity in mouse NIH/3T3 fibroblasts, confirmation, cytotoxicity control for T. cruzi proliferation inhibitor project, cell-based, cherry-pick, single point; shares compounds with T cruzi growth-1; NIH/3T3 viability, CellTiter-Glo ATP luminescence, 90 h; cytotoxicity (signal decrease), % at 8.35 µM; 5,600 compounds, 14% hits; AID 651742, 2012;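 active means mean signal decrease across replicates above about 35% based on untreated-well scatter, with enough replicates individually passing, limit read from the data; inconclusive means no rule stated though some were filed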;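 further: 0% = median of neutral control wells and 100% = median of positive control wells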
NIH3T3 tox 2 – NIH/3T3 fibroblast cytotoxicity, confirmation, cytotoxicity control, cell-based, cherry-pick, single point, set 2; NIH/3T3 viability, CellTiter-Glo ATP luminescence, 90 h; 5,600 compounds, 56% hits; AID 651744, 2012; shares compounds with T cruzi growth-1; inhibition, % at 24.9 µM;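 active means mean loss of cell viability signal at or above a set limit, and enough replicates individually reaching it; inconclusive means meets only the mean limit or only the replicate share; inactive means meets neither condition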;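 further: 0% = median of neutral control wells and 100% = median of positive control wells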
* hit, by the source's call; ? = inconclusive; / = not tested or not shown; ! = not active in a repeat.

SMILES | Pf Dd2 inh | T cruzi growth-1 | C diff growth | T cruzi growth-2 | T cruzi growth-3 | 3T3 cytotox | NIH3T3 tox 2
CNC[C@@H]1OCCCC[C@H](C)Oc2ccc(NC(=O)Nc3ccc(C(F)(F)F)cc3)cc2C(=O)N([C@@H](C)CO)C[C@@H]1C | 20 | 23 | 17 | / | / | / | /
CCN(C[C@@H]1N[C@H](CO)[C@H]1c1ccc(C2=CCCC2)cc1)C(=O)c1ccncc1 | -52 | 93 | -3 | / | / | / | /
Cc1cccc(-c2ccc([C@H]3[C@@H](CO)N4CCCCN(CCC(F)(F)F)C[C@H]34)cc2)c1 | -85* | 105* | 33 | 100* | 102* | 32 | 105*
COc1ccccc1CNC(=O)C[C@H]1C[C@H]2c3cc(NC(=O)NC4CCCC4)ccc3O[C@H]2[C@@H](CO)O1 | 13 | 68 | 0 | / | / | / | /
COc1ccc(NC(=O)N(C)C[C@H]2Oc3c(NC(=O)NC(C)C)cccc3C(=O)N([C@H](C)CO)C[C@H]2C)cc1 | -47 | 33 | 3 | / | / | / | /
C[C@@H]1CN([C@H](C)CO)C(=O)c2cc(NC(=O)Nc3ccc4c(c3)OCO4)ccc2O[C@H]1CN(C)Cc1ccc(Oc2ccccc2)cc1 | 15 | -77 | 0 | / | / | / | /
O=S(=O)(Cc1ccccc1)N1CCCCN2[C@@H](CO)[C@H](c3ccc(-c4ccc(F)cc4)cc3)[C@@H]2C1 | -31 | 94 | 40 | / | / | / | /
COc1ccc(NC(=O)Nc2ccc3c(c2)C(=O)N([C@@H](C)CO)C[C@@H](C)[C@H](CN(C)CC2CCCCC2)O3)cc1 | 3 | -12 | -1 | / | / | / | /
CCCC#Cc1ccc2c(c1)O[C@@H](CN(C)C(=O)C1CCCCC1)[C@@H](C)CN([C@H](C)CO)S2(=O)=O | -32 | 74 | 5 | / | / | / | /
C[C@@H]1CN([C@H](C)CO)C(=O)c2cc(NC(=O)Nc3cccc4ccccc34)ccc2O[C@@H](C)CCCCO[C@H]1CN(C)Cc1ccncc1 | -37 | 100* | 28 | 107* | 55 | 36* | 47*
C[C@H](CO)N1C[C@H](C)[C@H](CN(C)Cc2ccccc2)Oc2c(NC(=O)c3ccc(-c4nccs4)cc3)cccc2C1=O | -12 | 52 | -2 | / | / | / | /
O=C(C[C@H]1C=C[C@@H](NC(=O)C2CCC2)[C@@H](CO)O1)NCc1ccccc1Cl | -22 | / | 4 | / | / | / | /
COc1ccccc1C#Cc1ccc([C@@H]2[C@H](C#N)N(C(=O)C3CC3)[C@H]2CO)cc1 | -35 | 88 | 6 | / | / | / | /
CCCC#Cc1ccc2c(c1)O[C@H](CN(C)C(=O)C1CCC1)[C@@H](C)CN([C@@H](C)CO)S2(=O)=O | -33 | 108* | -13 | 102* | 56 | 12 | 39*
CC(C)CC#Cc1ccc2c(c1)O[C@H](CN(C)Cc1ccccn1)[C@@H](C)CN([C@@H](C)CO)S2(=O)=O | -74 | 132* | 17 | 97* | 114* | 20 | 105*
C[C@H]1CCCCO[C@@H](CN(C)S(=O)(=O)c2ccccc2)[C@@H](C)CN([C@@H](C)CO)C(=O)c2cc(NC(=O)Cc3ccccc3)ccc2O1 | -61 | 64 | / | / | / | / | /
O=C(Nc1ccc(F)cc1)N1CCCCN2[C@H](C1)[C@H](c1ccc(-c3cccc(F)c3)cc1)[C@@H]2CO | -2 | 116* | 43 | 109* | 77 | 10 | 79*
C[C@H](O)C#Cc1ccc2c(c1)O[C@@H](CN(C)Cc1ccc(-c3ccccc3)cc1)[C@H](C)CN([C@@H](C)CO)S2(=O)=O | -45 | 113*! | 1 | 101* | 99* | 114* | 108*
C[C@@H](NC(=O)C[C@@H]1C[C@@H]2c3cc(NC(=O)Nc4ccccc4F)ccc3O[C@@H]2[C@@H](CO)O1)c1ccccc1 | -48 | / | 5 | / | / | / | /
C[C@H]1CN([C@@H](C)CO)C(=O)c2cccc(NC(=O)C3CC3)c2O[C@H]1CN(C)S(=O)(=O)c1cn(C)cn1 | 64 | 10 | 0 | / | / | / | /
CCCN1[C@@H]2c3ccc(C4=CCCCC4)c(=O)n3C[C@H]1[C@H](CO)[C@H]2C(=O)NCCc1ccncc1 | -6 | / | -3 | / | / | / | /
O=C(C1CCCC1)N1CCCCN2[C@H](CO)[C@H](c3ccc(-c4ccncc4)cc3)[C@H]2C1 | 5 | 87 | -7 | / | / | / | /
O=C(CN1CCOCC1)N1CCCCN2[C@@H](CO)[C@@H](c3ccc(C#Cc4ccccc4F)cc3)[C@@H]2C1 | 7 | 107* | 4 | 98* | 60 | ? | 100*
CCS(=O)(=O)Nc1ccc2c(c1)C(=O)N(C)C[C@H](OC)[C@H](C)CN(Cc1ccccn1)[C@H](C)CO2 | 32 | 99* | / | -3 | -18 | -3 | 19
C[C@@H]1CN([C@@H](C)CO)C(=O)c2cc(NC(=O)Nc3ccc4c(c3)OCO4)ccc2O[C@@H](C)CCCCO[C@@H]1CN(C)Cc1ccc(C(=O)O)cc1 | 12 | 6 | 4 | / | / | / | /
SMILES | Pf Dd2 inh | T cruzi growth-1 | C diff growth | T cruzi growth-2 | T cruzi growth-3 | 3T3 cytotox | NIH3T3 tox 2
C[C@H](CO)N1C[C@H](C)[C@H](CN(C)C(=O)C2CC2)OCc2ccccc2-c2c(n(C)c3ccccc23)C1=O | -22 | ? | 2 | 70 | 19 | 3 | 38*
C[C@@H]1CCCCO[C@@H](CN(C)Cc2ccc(C(F)(F)F)cc2)[C@@H](C)CN([C@@H](C)CO)C(=O)c2cc(NC(=O)CCCN(C)C)ccc2O1 | -85* | 100* | -2 | 105* | 87 | -5 | 102*
Cc1ccccc1S(=O)(=O)N1CCCCN2[C@H](CO)[C@H](c3ccc(C#CCN(C)C)cc3)[C@@H]2C1 | -24 | 32 | 3 | / | / | / | /
C[C@@H]1CCCCO[C@H](CN(C)C(=O)Nc2ccc(C(F)(F)F)cc2)[C@H](C)CN([C@@H](C)CO)C(=O)c2cc(NS(=O)(=O)c3ccc(Cl)cc3)ccc2O1 | -50 | 94 | 8 | / | / | / | /
COc1ccc(NC(=O)Nc2ccc3c(c2)C(=O)N([C@@H](C)CO)C[C@H](C)[C@@H](CN(C)C(=O)Nc2ccc(C(F)(F)F)cc2)OCCCC[C@H](C)O3)cc1 | -82* | ? | -7 | 107* | 110* | 16 | 13
CCCN(C)C[C@H]1Oc2ncc(C#Cc3ccccc3OC)cc2C(=O)N([C@@H](C)CO)C[C@H]1C | 78 | / | / | / | / | / | /
C[C@@H]1CCCCO[C@@H](CN(C)CC2CCCCC2)[C@H](C)CN([C@H](C)CO)C(=O)c2cc(NC(=O)NC3CCCCC3)ccc2O1 | -73 | 106* | / | 104* | 84 | 3 | 107*
COc1ccccc1-c1ccc2c(c1)O[C@@H](CN(C)CC1CCCC1)[C@H](C)CN([C@@H](C)CO)S2(=O)=O | -62 | 126* | 14 | 101* | 100* | 42* | 103*
CO[C@@H]1CN(C)C(=O)c2cc(NC(C)=O)ccc2OC[C@H](C)N(Cc2ccccc2F)C[C@H]1C | -3 | -49 | / | / | / | / | /
C[C@@H]1CCCCO[C@H](CN(C)C(=O)Cc2ccccc2)[C@H](C)CN([C@@H](C)CO)C(=O)c2cc(NS(=O)(=O)c3ccc(Cl)cc3)ccc2O1 | -40 | 87 | -4 | / | / | / | /

Screens deposited in PubChem BioAssay by Broad Institute.
